Assay results from PubChem BioAssay AID1508600 (Functional Genomics Laboratory (NCATS/FGL), 2020).
The campaign covered roughly 53,000 sequences. About 3,700 (7%) were called active. Only a selection was taken, and actives are over-represented in it overall. A number with no mark means an inactive call.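 Rule for the calls: active = gene knockdowns whose robust z-score for IL-1 alpha signal is at least 2 or at most -2, so actives lie on both sides; inactive = the rest.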

Assay: Components of the Cytosolic LPS Sensing Pathway: Gene Identification via Genome-wide siRNA Screen;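 note: robust z of the log signal after scaling to non-targeting control siRNA wells of the plate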
Conditions: RAW264.7 macrophages, IL-1a HTRF, actives lie on both sides, screened at 100 nM (by protocol), cells primed 5 h with Pam3CSK4 first
Procedure, shortened: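 Cells (RAW264.7, 1×10^4 per well) were transfected with siRNA at 100 nM and cultured 48h at 37 degrees C. Pam3CSK4 was added for 5 hours; LipidA transfection followed for 24 hour. IL-1a was then measured by HTRF.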

Sequence	z-score
GGAGAAAAAAUUCUUAUCCTT against Prmt2	-0.31
CGCAGCAGUUGUGGUCAAUTT against Nnat	-1.23
GGAAGAACUUGACCCAGAGTT against Pex16	1.31
GGAAUGUUUCUUUAUCACATT against Slc35e4	-0.837
GGACUUAAAAGAGGAGAUCTT against 4933434E20Rik	3.73 (active)
GUACUAGUGGUGACUGCAUTT against Olfr462	-0.0789
GCAGGGAUCUGCUAAGCUATT against Hey1	-0.953
ACCCUCACCUCGCAUGACUTT against Pcbd2	-1.57
GGAAACGUGGGCAUGAUCATT against Olfr944	-0.239
GGCUGUCACCCUACAUGACTT against Uba1	0.0469
GGUGUAACUCCUUCAUUGATT against Ripor2	-3.12 (active)
GCCAGUUUGUGUGCAAAAATT against Lrp1	-0.551
CCAGUAUGAGAACUACGAUTT against Loxl1	-0.345
GCCUUCCACUACCUUACGUTT against Kcnk3	0.067
GGAGUGAUCAUCUAUAAUUTT against Rnf133	2.12 (active)
GGUCUUUGAGAAGUACCACTT against Chst3	-0.22
GGUGAUUCCAUUACCUAGUTT against Pde12	0.572
GGAGUUAGAAUUGAACCUUTT against Mr1	-1.49
CGAAGGUACUAUGUAUUUUTT against Tbce	-0.12
GGUUCACUCUGAAGACACCTT against Pkig	0.0516
GCUCCAGGCAUUGAGAAUGTT against Hcfc1r1	1.98
CCUGAGACAUACUUAAUGUTT against Anapc10	0.747

Sequence	z-score
GGCUGGCUAUAAGAAAAAATT against Mrpl35	-0.646
GCUGUUUUACCUUAAUCCCTT against Tnfsf18	0.601
GGACCUGACCUACUCGUGUTT against Rxrb	-0.216
GGAUUAGGAAAGAGAGAACTT against 4930519G04Rik	-1.43
GCUUAUGUUAAACCAGAGATT against Syt8	0.0449
GGUUUGUAUCUUAAAUGCCTT against Tdpoz4	2.88 (active)
GGAAAUGUUCUUCAUGUCATT against 1110038F14Rik	-1.95
GCAGUACGAAAUGGUAUACTT against Chd6	-1.7
GGCUAUUGUGGAGAAGAUCTT against Cblif	-2.07 (active)
GGAACUGGGUCCUCAUUCCTT against Capn1	-1.6
GCAACGUGUCUUUUCAAACTT against P2ry10b	-0.223
GGAAUAUUCUCUCAUCACATT against Mmachc	-2.07 (active)
CCCGGUUCUUAGGUUUGUATT against Prr15l	1
GCCUAUCGAAAAGUCUUGGTT against Adcyap1	0.875
CCAAUAAAAGUGCACACCUTT against Actb	2 (active)
GCAUUUUUCGUUAGGAAAATT against Esco2	3.13 (active)
GGCAGGUGAAUGUGGUAGATT against Btbd17	0.165
CCUACCCUAACCAUUACACTT against Enpp5	-0.267
GGCCUAUCAGAUAAAGAAGTT against Vps37b	-1.04
GCUACUGCCGGAAUUUGGUTT against Tiam1	0.497
GGUUCCUACGAGUUCACUGTT against B130024G19Rik	-2.76 (active)
GCUGUAAACCGAAUCAAAGTT against Khdc4	0.0586

Sequence	z-score
GGUAGAGCUAAGUAAAGAGTT against Pwp1	-0.977
AAACUUGGCGUAUCAGGAATT against Gm3696	-1.45
GGGAUACUCCAAGUUCCAUTT against Muc4	2.85 (active)
GCUGAAACUAACAUUUGAUTT against Anxa3	0.146
GGCAUGUAAUUUGAUGAUCTT against Mansc1	-1.48
GGUCACAUUUAAUGUCACATT against Itgam	-0.789
CCAUUCAAUGGUAACUGAATT against Olfr229	-0.382
GGCAAAUAGUUUCUUCAAUTT against Npnt	-0.485
GGGUGCUCUGAAGAAGCAATT against Olfr488	-2.04 (active)
GGACAACAGUGGAAGGCUCTT against Serpinb1a	0.841
GGAACUGACAGCUAUGAACTT against Atp6v1d	-0.845
GCUGAAAGAUUUACUGCCCTT against Bhlhe41	2.95 (active)
CCUAGUUUGGUGAUGAUGUTT against Atg10	-0.262
GGUCUGUGAAAUGAAAAAUTT against Brix1	-0.473
GGGCUACAUUCCUUCCAAUTT against Frk	5.59 (active)
GGAACUAAAUCUUCCAUCCTT against Chit1	-1.02
GGACUACAUAAGGAAGGUUTT against Ccdc130	1.64
GGAAGUGGAAGUUCUGAAGTT against Tsc22d1	-0.886
GGAGAAGAACUAAAACUUATT against Bbs7	0.846
CCUAAGGAAGAUAAACCGGTT against Sh2d7	-2.43 (active)
GCUAUAGGGACCUCUGUCATT against Cdh5	-2.72 (active)
CCGUGGAAACAGUCCUGAATT against Nudcd1	0.646

Sequence	z-score
GGUAAAAGACUAAAGAAGATT against Coch	-0.485
CCAUAUUGGCAAUCUCUAGTT against Khdc1a	2.15 (active)
GGUCCGAGAGACAUUGGCATT against Lmx1b	-0.118
GGGCUGAAGUGAAAACAGCTT against Mmp8	-0.523
GCUAAUGACACCACUUUUGTT against Aldh9a1	-0.379
GGUAGCUUAGAGGACUAACTT against Cidec	-1.78
GCAGCAGUGCUUACUUAACTT against Ccdc25	0.212
GCUGGAGAACCUCCCUAAATT against Mrps33	1.14
GCUCAUAAUUACAUCACCATT against H3c15	-1.22
GGCUAUUGCUGACCUCAGATT against Pidd1	-2.73 (active)
GGGAAAGUUUCUGCAUUCUTT against Lce1d	2.07 (active)
GGCACCUCUGCUUUUAAAGTT against Mrm2	0.926
GCGUGUACAAGGCUAUUCATT against Stk4	1.19
CCAAUUUUGUCAUAGGACATT against Plbd1	-0.107
GGGCCAACUCAAAACAAAATT against Wdr37	-0.74
GGUCCAAUUUUAUAACAGUTT against Dmtf1	0.359
GCAGAGCUAGCUGAAUUGCTT against Urb2	-0.156
GGAGGACCCUAUGUCUAAUTT against Adora1	4.6 (active)
GGAUCUUGGAUAAAGUGUGTT against Gpr180	1.73
CGCGGCAUAAACAUGUAAATT against Gatc	-1.07
CGAAAAAAAUCCAAGUCAATT against Akap12	-0.28
GCUUAUAGAAAACCAGUAATT against Foxd1	0.317

Sequence	z-score
GGCUGUUUUCUAUCCUAGGTT against Cd207	-2.82 (active)
CCAUGUGCGACCUGAUAAUTT against Cmtm7	0.155
GGAUAAAGUCACCUUCAUCTT against Itgam	1.86
CGCCAAUGUGAUUAAACUATT against Mak	2.01 (active)
GGAAGAUCUCAGUGAGCAUTT against Gpcpd1	0.69
GGGUGGUGUUCCAUGACAGTT against Ubp1	-1.82
GGCUCAGAUUGAUAGGAUATT against Gmfg	0.103
GGUAAUGAGACGCGGUUUATT against Ina	0.202
GGGAUUAUAGGGCGCAUUGTT against Olfr685	-1.01
GGUUACUGCUCUCAUGUACTT against Olfr247	-1.28
GGUUUGAACUUCAGCAACUTT against Adam15	-2.17 (active)
GGAACGAGUUUUGAAAAAATT against Creb3l3	0.073
GGUCUUCAACCCUGUUUGGTT against Gpsm3	0.329
GGCAACAUUAGAAGACAGUTT against Tfb1m	-0.591
GGUAAUCGUGUAUUCAUAUTT against Dph5	-0.327
GCGUAUACCAUGCAGAUAUTT against Sigmar1	1.05
GGAAAUAUAUCUGAAAGGGTT against Sphkap	0.514
AAUCUUGAGAGAUUUCUCCTT against Scd2	-0.047
GGAGAUUCAGAUCAAAGAGTT against Scyl1	-0.182
GGCUUGGUGUUUUGAUUAGTT against Rogdi	1.6
